# Test results taken from ChEMBL document CHEMBL3433997, “St. Jude Leishmania screening dataset” (2016).
# Tests used:
# Format in all cases: functional
# [1] = target: Solute carrier family 2, facilitated glucose transporter member 1 (Homo sapiens) (UniProt P11166); assay: ST_JUDE_LEISH: Cytotoxicity at 2uM final concentration against transgenic Leishmania Mexicana promastigotes LmGLUT1 that are glucose transport deficient and complemented with the human glucose transporter GLUT1. Activity is measured by DNA content using SYBR green in vitro
# [2] = target: Hexose transporter 1 (Plasmodium falciparum) (UniProt O97467); assay: ST_JUDE_LEISH: Cytotoxicity at 2uM final concentration against transgenic Leishmania Mexicana promastigotes LmPfHT that are glucose transport deficient and complemented with the Plasmodium falciparum hexose transporter. Activity is measured by DNA content using SYBR green in vitro
# [3] = target: Glucose transporter (Leishmania mexicana) (UniProt O61059); assay: ST_JUDE_LEISH: Cytotoxicity at 2uM final concentration against transgenic Leishmania Mexicana promastigotes LmGT2 that are glucose transport deficient and complemented with the L. Mexicana glucose transporter 2. Activity is measured by DNA content using SYBR green in vitro
# Solute carrier family 2, facilitated glucose transporter member 1 (Homo sapiens), sequence (P11166 whole entry): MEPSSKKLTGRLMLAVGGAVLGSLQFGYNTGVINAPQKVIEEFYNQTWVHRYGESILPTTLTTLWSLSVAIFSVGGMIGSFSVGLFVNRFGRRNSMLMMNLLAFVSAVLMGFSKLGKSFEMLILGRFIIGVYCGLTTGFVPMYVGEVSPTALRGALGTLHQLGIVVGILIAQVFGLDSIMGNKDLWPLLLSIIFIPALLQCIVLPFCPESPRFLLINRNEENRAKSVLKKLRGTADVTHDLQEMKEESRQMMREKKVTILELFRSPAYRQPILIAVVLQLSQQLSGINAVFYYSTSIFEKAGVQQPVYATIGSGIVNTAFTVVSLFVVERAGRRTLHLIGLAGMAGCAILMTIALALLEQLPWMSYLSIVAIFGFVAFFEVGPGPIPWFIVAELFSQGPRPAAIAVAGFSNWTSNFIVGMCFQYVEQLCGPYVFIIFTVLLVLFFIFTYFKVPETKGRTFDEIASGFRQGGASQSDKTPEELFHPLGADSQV
Structure (SMILES),inhibition [1],inhibition [2],inhibition [3]
COc1ccc(CN2CCCC(Nc3ccc(F)c(F)c3)C2)c(O)c1 (stereo not drawn),2.58%,1.39%,3.1%
NC(=O)c1ccc(NC(=O)CN(Cc2ccc(Cl)cc2)S(=O)(=O)c2ccccc2)cc1,7.52%,5.01%,7.46%
COCCCC1C(=O)OC2CCCC21 (stereo not drawn),0.19%,3.28%,2.52%
CCc1ccccc1N1CCN(CCCCNC(=O)c2ccc(NC(=O)c3ccc(Cl)cc3)cc2)CC1,2.51%,2.19%,0.44%
CCOc1ccc(C(=O)Nc2cc(Br)c3c(c2)CNCC3)cc1Cl,1.83%,2.23%,-0.05%
COc1ccccc1-c1csc(C(=O)NC2CCCCN(Cc3ccc(C(C)(C)C)cc3)C2)c1 (stereo not drawn),2.42%,1.58%,2.61%
O=C(Nc1cccc(OC2CCN(Cc3ccsc3)CC2)c1)c1ccc(C(F)(F)F)cc1,0.75%,-0.04%,-1.05%
Cc1nc(-c2cccc(Nc3nccc(NCC(O)c4ccccc4)n3)c2)cs1 (stereo not drawn),1.43%,0.76%,2.14%
COc1ccccc1C1CCN(C2CCC(NC(=O)/C=C/c3cccc(Cl)c3)CC2)CC1 (stereo not drawn),3.59%,0.95%,-0.85%
O=C(Cc1ccc[n+]([O-])c1)Nc1cccc(-c2cccc(-c3nc4cc(F)ccc4[nH]3)c2)c1,1.61%,1.76%,4.13%
COc1ccc(C=NNc2ccnc3cc(F)c(C)cc23)c2ccccc12,8.78%,8.43%,4.95%
COc1ccc(Cl)cc1N1CCN(CCCNC(=O)c2ccc(-c3nc4cc(Cl)c(F)cc4[nH]3)s2)CC1,6.45%,5.41%,2.06%
OCC(CO)(CO)NCc1ccc2c3c(cccc13)-c1ccccc1-2,12.1%,14.8%,8.44%
O=c1cc(NCCCNCc2sc(Br)c(Br)c2Br)[nH]c2ccccc12,10.5%,9.87%,10.4%
Cc1cc(NC2CCCC2)nc(Nc2ccc(F)cc2)n1,8.81%,7.56%,0.46%
CC(=O)Nc1ccc(CN2CCC(NC(=O)c3ccc(-c4cccc(Cl)c4)s3)CC2)cc1,2.01%,-0.15%,2.8%
O=C(C=Cc1ccc(-c2ccccc2)cc1)N1CCC(CCN2CCC(c3c[nH]c4ccccc34)CC2)CC1,2.14%,9.22%,-1.2%
Cc1cc(NC(=O)c2ccc(-c3ccccc3)cc2)no1,4.35%,3.79%,4.2%
Cc1cccc2nc(-c3ccc(-c4cccc(CNCCN5CCNCC5)c4)cc3)[nH]c12,9.94%,8.32%,9.01%
CCN(CC)CCN(Cc1ccc(-c2ccc(C(F)(F)F)cc2)cc1)C(=O)Cn1c(CCc2c(F)cc(F)cc2F)nc(=O)c2ccccc21,-0.61%,0.48%,0.56%
COc1cc(NC(=O)CCCN2CCN(c3cccc(Cl)c3Cl)CC2)ccc1N1CCN(C(C)C)CC1,-2.72%,0.8%,-0.51%
Cc1cc(-c2ccc3c(c2)CCN(CCC2CCC(NC(=O)/C=C/c4ccc(F)cc4)CC2)CC3)on1 (stereo not drawn),4.44%,2.66%,4.41%
O=C(Cn1cnc2c(nnn2Cc2ccccc2F)c1=O)Nc1ccc2c(c1)OCCO2,1.31%,0.66%,-0.43%
c1ccc(COc2ccc(COc3ccc(Cn4ccnc4)cc3)cc2)cc1,2.93%,2.15%,1.02%

Structure (SMILES),inhibition [1],inhibition [2],inhibition [3]
Cc1cccc2nc(-c3cccc(-c4ccc(NC(=O)CS(C)(=O)=O)cc4)c3)[nH]c12,-0.47%,3.33%,3.81%
COc1cc(O)c2c(=O)c(OC)c(-c3cccc(Cl)c3OC3O[C@H](CO)[C@@H](O)[C@H](O)[C@H]3O)oc2c1OC (stereo partly drawn),5.21%,4.48%,4.54%
CC(C)c1ccc(NC(S)=NN=Cc2ccccn2)cc1,63.9%,88.5%,86.1%
COc1ccc(C(=O)Nc2ccc3nc(N4CCCCC4)cc(C)c3c2)cc1[N+](=O)[O-],2.05%,3.3%,2%
CN1CCC(C(=O)N(Cc2ccc(-c3ccc(CNCCc4ccc(S(C)(=O)=O)cc4)cn3)cc2)Cc2ccc3c(c2)OCO3)CC1,2.03%,0.87%,3.77%
c1cc(CNCc2ccc3c(c2)OCO3)cc(-c2cccc(CNc3ccc4ncccc4c3)c2)c1,0.81%,1.4%,-0.38%
O=C(NC1CC1)c1ccc(N2CCCCN2CCc2ccccc2)c(C(F)(F)F)c1,10.5%,19.8%,5.87%
O=C(/C=C/c1ccc(Cl)c(Cl)c1)NCCCCCN1CCC(NC(=O)c2cccc(Cl)c2)CC1,9.72%,10.2%,7.71%
Cc1ccc(NC(=O)c2cnc(N3CCN(c4ccncc4)CC3)c(Cl)c2)cc1,42.8%,16.1%,17.1%
COc1ccc(NC(=O)NC2CCN(CCCCCNC(=O)/C=C/c3ccc(Cl)c(Cl)c3)C2)c(OC)c1 (stereo not drawn),-1.78%,-1.48%,2.83%
Nc1ncc(-c2ccccc2)cc1-c1nc2cc(Cl)c(F)cc2[nH]1,7.29%,8.28%,3.16%
N#Cc1ccccc1C1CCN(C2CCC(Nc3cc(-c4cccnc4)ccn3)CC2)CC1 (stereo not drawn),2.02%,1.09%,2.26%
CN(C)CCCN(C)C(=O)c1cc2cc(-c3ccccc3)ccc2n1S(=O)(=O)c1ccccc1,5.31%,-2.36%,-0.41%
CCCc1cc(C(=O)N[C@@H](Cc2ccccc2)[C@H](O)CNC(C)C)c(F)c(N2CCCC2=O)c1,-2.2%,-0.79%,-0.74%
COc1cc(NC(=O)/C=C/c2cc(F)cc(F)c2F)cc(OCCN2CCC(O)(c3ccccc3)CC2)c1,3.43%,1.97%,2.47%
Cn1cnc2c(Nc3ccncc3)nc(-c3ccc(OC(F)(F)F)cc3)nc21,2.51%,1.84%,2.19%
CN1CC=C(c2csc3ccc(NC(=O)Nc4ccc(-c5ccncc5)c5ccccc45)cc23)CC1,3.83%,3.39%,-1.21%
CC(=O)Nc1cccc(C(=O)Nc2cccc(-c3ccc(-c4nc5cccc(C)c5[nH]4)cc3)c2)c1,0.33%,1.27%,4.99%
COc1cc(Cl)c(C)cc1N(Cc1ccccc1-c1ccccc1)S(=O)(=O)c1ccc(C(F)(F)F)cc1,1.01%,0.29%,0.43%
COC(=O)c1ccc2nc(-c3ccc(/C=C/C(=O)NC4CCN(Cc5ccccc5)CC4)cc3)[nH]c2c1,0.71%,5.26%,5.84%
COc1cc(C2=NN(S(=O)(=O)c3c(Cl)cc(Cl)cc3Cl)CCCC2)ccc1Cl,2.1%,2.71%,4.36%
O=C1OC2(CN1CC1CCN(Cc3ccc(O)c(Cl)c3)CC1)c1ccccc1-c1ccccc12,8.04%,6.3%,3.94%
COC(=O)[C@@H](NC(=O)[C@@H](Nc1ccc(C#N)c2ccccc12)C(C)(C)C)c1ccc(O)cc1,2.65%,1.12%,0.19%
CCOc1ccc2nc(C)cc(N/N=C/c3ccccc3[N+](=O)[O-])c2c1,33.1%,26.4%,33.9%

Structure (SMILES),inhibition [1],inhibition [2],inhibition [3]
Cc1cc2cc(NC(=O)Nc3ccnc4ccccc34)ccc2n1C,0.22%,0.43%,0.82%
CC(=O)COc1c(C2CCN(CCCCNC(=O)c3ccc(-c4ccc(C(F)(F)F)cc4)cc3)CC2)ccc2c1CCCC2,0.29%,5.93%,0.59%
CC[C@H]1CN2CCc3c([nH]c4ccccc34)[C@@H]2C[C@@H]1CC1c2cc(OC)c(OC)cc2CCN1C (stereo partly drawn),9.81%,10%,9.79%
CC(C)Sc1nc(-c2ccccc2)nc2c1COC(C)(C)C2,-2.07%,-2.02%,-4.12%
O=C(Cn1cc(C=C2SC(=NC3CCCC3)N(C3CCCC3)C2=O)c2ccccc21)N1CCCC1,4.24%,1.46%,0.81%
Cc1ccc(/C=C/C(=O)NCCCCCN2CCN(C(=O)Nc3ccc(Cl)c(C(F)(F)F)c3)CC2)cc1,4.47%,-0.2%,0.88%
N=C(N)NC(=O)Nc1ccc(Cl)c(Cl)c1,3.47%,-2.48%,-1.06%
Cc1ccc2c(=NN=Cc3cccc(Cl)c3)cc(C)[nH]c2c1,0.92%,0.93%,1.04%
C[C@H]1CN(Cc2cccc(-c3cc(CNC(=O)c4cccc(CN5CCN(CCOc6ccccc6)CC5)c4)ccc3F)c2)CCN1,0.77%,0.96%,2.94%
O=C(CCCCCNC(=O)c1ccc(O)c(-c2ccc(Cl)c(Cl)c2)c1)NC1CCCCCC1,4.53%,3.51%,4.8%
CC(C)CCN1CCC(Oc2ccc(NC(=O)c3ccc4ncccc4c3)cc2Cl)C1 (stereo not drawn),1.24%,2.56%,1.94%
CC[C@H](C)CNC(=O)c1ccnc(-c2ccc(CN3CCC(N4CCCC4)CC3)cc2)c1,1.51%,0.38%,0.35%
Cc1[nH]c(C)c(-c2ccc(Oc3ccc(C(F)(F)F)cc3)cc2)c(=O)c1Br,3.22%,5.35%,3.05%
Cc1nc2ccc(-c3nc4cc(N)ccc4[nH]3)cc2[nH]1,-2.46%,10%,1.44%
O=C(Nc1ccc(-c2nc3ccccc3[nH]2)cc1)c1cccc(S(=O)(=O)N2CCOCC2)c1,4.9%,5.13%,4.05%
CC(C)C(C)(C#N)NC(=O)CSc1nc2ccc([N+](=O)[O-])cc2s1 (stereo not drawn),-0.35%,0.01%,-1.55%
O=C(Nc1ccnc2ccccc12)NC1CCN(Cc2ccccc2)CC1,3.42%,3.28%,3.89%
CC(C)(C)n1nnnc1C(c1cccnc1)N(Cc1ccccc1)Cc1ccc(Cl)cc1 (stereo not drawn),2.8%,10.2%,2.8%
CC(C)(Oc1c(C2CCN(CCCCNC(=O)c3ccc(-c4ccc(C#N)cc4)cc3)CC2)ccc2c1CCCC2)C(N)=O,0.07%,0.7%,-1.31%
FC(F)(F)c1ccc2[nH]c(-c3ccc(-c4ccc(CN5CCN(c6ccncc6)CC5)cc4)cc3)nc2c1,77.4%,85.7%,69%
COc1ccc(OCC(=O)Nc2cc(-c3nc4ccccc4[nH]3)ccc2Cl)cc1,6.17%,6.14%,3.14%
COc1ccc2c(c1CNCCCCCCNCc1c(OC)ccc3c1CCCC3)CCCC2,11.1%,8.33%,7.55%
Cc1cc(-c2cc(-c3ccc(OCCN(C)C)cc3)[nH]c2-c2ccc3c(c2)CCC3=NO)ccn1,4.92%,3.52%,2.39%
